SKBR3 24h inh = SK-BR-3 proliferation inhibitors, primary screen, cell-based, human, 24 h; viability, % at 10 µM; SK-BR-3 viability, CellTiter-Glo ATP luminescence; hits give low values; 0.47% of 41,000 active; AID 847, 2007;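 active means viability at or below the median of all test compounds minus 3 SD, in both replicates if run twice, cut at about 45% in these data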
WNV protease inh = inhibitors of WNV NS2B-NS3 protease, primary screen, biochemical, fluorogenic substrate | Genome polyprotein (West Nile virus), P06935 | fluorogenic substrate Ex360/Em465; hits give low values | z-score (concentration not given with the values) | 0.18% of 65,000 active; in the data active means z-score below about -3
Target sequence (P06935 1371-1501 limits assumed): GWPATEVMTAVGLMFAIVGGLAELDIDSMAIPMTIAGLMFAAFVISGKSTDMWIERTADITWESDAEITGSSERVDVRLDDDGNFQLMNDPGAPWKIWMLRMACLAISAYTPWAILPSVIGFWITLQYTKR
Target sequence (P06935 1502-1679 limits assumed): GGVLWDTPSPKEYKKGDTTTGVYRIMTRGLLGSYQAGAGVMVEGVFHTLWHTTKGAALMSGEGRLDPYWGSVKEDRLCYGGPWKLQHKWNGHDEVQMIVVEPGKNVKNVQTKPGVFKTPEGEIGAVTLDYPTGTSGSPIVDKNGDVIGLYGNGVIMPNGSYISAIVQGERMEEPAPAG
Hsp90 block = tumor Hsp90 inhibitors, primary screen, cell lysate, fluorescence polarization, NCI-N417 lysate. Heat shock protein HSP 90-alpha (Homo sapiens), P07900. Cy3B-geldanamycin FP displacement. inhibition, % at 30 µM. 0.35% of 64,000 active;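 active means inhibition above 50%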
ROCK2 blocker = inhibitors of human ROCK2 kinase, primary screen, biochemical, high-throughput, luminescence; 0.35% of 60,000 active; purified ROCK2, Kinase-Glo ATP depletion luminescence; inhibition, % at 6 µM; Rho-associated protein kinase 2 (Homo sapiens), O75116;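 active means inhibition above the screen-wide mean inhibition plus 3 SD, cut at about 18% in these data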
HER2 expr 66K = inhibitors of Her2 protein expression, primary screen, SKBR-3 cells, AlphaScreen, 66K library; AID 645, 2007; 0.69% of 65,000 active; HER2 level % of control, % at 10 µM; SKBR-3 HER2 protein level, 18-24 h; hits give low values;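 active means HER2 level under 5% of the carrier-only control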;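 further: lower value means stronger loss of Her2 protein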
PKA kinase inh = inhibitors of human PKA kinase activity, primary screen, biochemical, ATP-depletion luminescence, Kemptide substrate; cAMP-dependent protein kinase catalytic subunit alpha (Homo sapiens), P17612; PKA Kemptide phosphorylation, Kinase-Glo ATP luminescence; inhibition, % at 6 µM; 0.1% of 65,000 active;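 active means inhibition above the screen-wide mean inhibition plus 3 SD, cut at about 21% in these data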
Each line names hits and unclear results; the compound was inactive in the other large screens. A selection: hits, their analogues and other compounds. The true share with any hit is near 1.6%.

c1ccc(Cn2ncc3c2ncn2nc(-c4ccncc4)nc32)cc1	PKA kinase inh 48
Cc1ccc(OC(=O)CCc2c(C)nc3ncnn3c2C)cc1	none (no result: SKBR3 24h inh)
O=C(CN(Cc1ccc2c(c1)OCO2)C(=O)CSc1nc2ccccc2o1)NC1CCCCC1	none
CCOC(=O)c1c(NC(=O)C(F)(OC)C(F)(F)F)sc(C(=O)N2CCCCC2)c1C (stereo unspecified)	none
Cc1ccccc1S(=O)(=O)Cc1ccc(C(=O)NCCCOC(C)C)o1	WNV protease inh -5.59 (no result: SKBR3 24h inh)
Cc1csc(NC(=O)C2CCCN(S(=O)(=O)c3ccc(Br)s3)C2)n1 (stereo unspecified)	none (no result: SKBR3 24h inh, ROCK2 blocker)
Cc1cc(C)c2cc(CN(Cc3ccco3)C(=O)NCc3ccccc3)c(=O)[nH]c2c1	SKBR3 24h inh 37
Cc1ccc(CNC(=O)Cn2c(=O)oc3ccccc32)o1	SKBR3 24h inh 38
Cn1ncc2c1ncn1nc(CCc3ccccc3)nc21	none
COC(=O)c1sc(S(=O)(=O)N2CCN(c3ccccc3)CC2)c(C(=O)OC)c1C	HER2 expr 66K -29.9
C/C(CC1(O)C(=O)N(C)c2ccccc21)=N\O (stereo unspecified)	none
Cc1ccc(-n2ncc3c2ncn2c(-c4ccncc4)nnc32)cc1	none
COc1c(Cl)cc(Cl)cc1C(=O)Nc1ccccc1N1CCN(C(C)=O)CC1	none
CC(C)COC(=O)N1CC(O)CC1C(=O)O (stereo unspecified)	HER2 expr 66K -13.9
CC(N)(Cc1ccc(O)cc1)C(=O)O (stereo unspecified)	none (no result: SKBR3 24h inh, WNV protease inh, ROCK2 blocker, HER2 expr 66K, PKA kinase inh)
CN1CCC2=C(CCCC2CCc2ccc(Cl)c(Cl)c2)C1 (stereo unspecified)	none (no result: SKBR3 24h inh, WNV protease inh, ROCK2 blocker, HER2 expr 66K, PKA kinase inh)
CC(N)C1CCC(C(=O)Nc2ccncc2)CC1 (stereo unspecified)	none (no result: SKBR3 24h inh, WNV protease inh, ROCK2 blocker, HER2 expr 66K, PKA kinase inh)
Cc1ccc(S(=O)(=O)NCCN=C(CN2CCCC2)NS(=O)(=O)c2ccc(C)cc2)cc1	none
COCCCN1C(=O)C(=O)/C(=C(/O)c2ccc(OCC(C)C)cc2)C1c1cccnc1 (stereo unspecified)	HER2 expr 66K -21
Cc1cc(NC(=O)CNC(=O)C2CCCCC2)no1	HER2 expr 66K -20.3 (no result: SKBR3 24h inh)
CC1(C)Cc2c(c(-c3ccco3)nc3n[nH]c(N)c23)CO1	PKA kinase inh 30.6
Oc1ccc2ccccc2c1C=NCc1cn2ccsc2n1	HER2 expr 66K -11 (no result: SKBR3 24h inh)
COC(=O)COc1ccc(S(=O)(=O)Nc2ccc3c(c2)OCO3)cc1	HER2 expr 66K -11
O=C(NCc1cccc(C(F)(F)F)c1)C1CCN(c2ncccn2)CC1	none
c1cn(CCCNc2ncnc3nc[nH]c23)cn1	ROCK2 blocker 39.5 (no result: SKBR3 24h inh)
Cc1ccc(NC(=O)COC(=O)C2CC2C)c(S(=O)(=O)N2CCCCC2)c1 (stereo unspecified)	none (no result: SKBR3 24h inh)
Cc1c(CC(C)(C)C(=O)O)n(Cc2ccc(Cl)cc2)c2ccc(F)cc12	none (no result: SKBR3 24h inh, WNV protease inh, ROCK2 blocker, HER2 expr 66K, PKA kinase inh)
Cc1nn(-c2ccccc2)c2sc(C(=O)OC3CCOC3=O)cc12 (stereo unspecified)	WNV protease inh -3.5 (no result: SKBR3 24h inh)
Clc1ccc(COc2ccccn2)c(Cl)c1	none
CCCCOCCCNC(=O)N[C@H](C(=O)OC)C(C)C	none
CCCCc1c(C)nc(N)[nH]c1=O	ROCK2 blocker 18
Cc1oc2c(O)c(O)ccc2c(=O)c1-c1ccccc1	Hsp90 block 70 (no result: SKBR3 24h inh)
CN1CCN(Cc2nc3c(c(=O)n(C)c(=O)n3C)n2CCc2ccccc2)CC1	none (no result: SKBR3 24h inh)
CCC(=O)N1CCN(c2nc(-c3ccccc3)c3c(c2C#N)CCCC3)CC1	none (no result: ROCK2 blocker, HER2 expr 66K, PKA kinase inh)
CCOc1ccc(CCNS(=O)(=O)c2cccc3nsnc23)cc1OCC	none
CCCCC(=O)Nc1ccc(C(=O)N2CCN(C)CC2)cc1	none
CCSCc1nnc(SCC(=O)c2ccc(OC)cc2)n1C	none
CCN(CC)C(=O)c1sc(NC(=O)Cc2cccs2)c(C#N)c1C	WNV protease inh -4.36
c1cc(CNC2=NCCCCC2)ccn1	none (no result: SKBR3 24h inh)
Clc1ccc(-c2nnc(-c3ccccc3)o2)c(Cl)c1	HER2 expr 66K -26 (no result: SKBR3 24h inh)
COC(=O)c1ccccc1NC(=O)CN1CCN(C23CC4CC(CC(C4)C2)C3)CC1	SKBR3 24h inh 41
CN(C)CC1(c2ccccc2)CCCC1	SKBR3 24h inh 25
COc1ccccc1-n1c(SCC(=O)NC(C)(C)C)nc(O)cc1=O	HER2 expr 66K -39.2
COC(=O)c1cc2c(C)nn(-c3ccccc3)c2s1	none
CCCCCCCCCCCCCCCCCC(=O)OC(CC(=O)O)C[N+](C)(C)C (stereo unspecified)	none (no result: SKBR3 24h inh, WNV protease inh, ROCK2 blocker, HER2 expr 66K, PKA kinase inh)
CC(C)CC1N=C2c3ccccc3N=C(SCc3cc(=O)n4ccccc4n3)N2C1=O (stereo unspecified)	none (no result: SKBR3 24h inh)
Brc1cccc(-c2nnc3n2CCCCC3)c1	none
O=C1CCC(=O)N1c1ccc(CSc2nc3ccccc3[nH]2)cc1	none
CCn1cc(C(=O)NCc2cccs2)c(=O)c2cc(S(=O)(=O)N3CCOCC3)ccc21	none (no result: SKBR3 24h inh)
COC(=O)C(C(=O)OC)C(C(C)C)C(C(=O)OC)C(=O)OC	none (no result: Hsp90 block, ROCK2 blocker, PKA kinase inh)
COc1ccc(N2CSC3=C(C#N)C(c4cc(OC)c(OC)cc4OC)CC(=O)N3C2)c(OC)c1 (stereo unspecified)	none (no result: SKBR3 24h inh)
C=CCc1ccc(OCCCCCN2CCOCC2)c(OC)c1	none (no result: SKBR3 24h inh)
c1cncc(-c2nnc(-c3cccnc3)nn2)c1	SKBR3 24h inh 35.3
CCCCNC(=O)OCCNC(=O)NC	HER2 expr 66K -55.0
CC(C)(C)C(=O)c1sc(Nc2ccccc2)nc1N	ROCK2 blocker 27
CCSCCOC(=O)C1=C(C)NC(=O)NC1c1ccccc1 (stereo unspecified)	Hsp90 block 88 (no result: SKBR3 24h inh)
Cc1ccc(-c2nn3c(C)nnc3s2)cc1NC(=O)c1ccc(-c2cccc(Cl)c2)o1	SKBR3 24h inh 33
Cc1cccc(N2CCN(C(=O)n3ccnc3)CC2)c1C	none (no result: SKBR3 24h inh)
COc1ccc(CC(=O)Nc2cccc(-c3nnc(-c4cccc(C)c4)o3)c2)cc1OC	SKBR3 24h inh inconclusive, HER2 expr 66K -0.4
Cc1oc2c(O)c(O)ccc2c(=O)c1-c1cnn(-c2ccccc2)c1	none (no result: Hsp90 block, ROCK2 blocker, PKA kinase inh)
O=C(Cn1cnc2c(nnn2Cc2ccc(F)cc2)c1=O)N1CCN(c2ccccc2)CC1	none (no result: SKBR3 24h inh)

Screening results (PubChem BioAssay)
